Data from the supplement of paper PMC6555819.

Tests used:
Experiment in all cases: PBM binding z-score (relative to random genomic background probes); higher = stronger binding; sequences stand for … in GC…GCGATTGACAGCGTAGAATGAAGG
[1] = test system: FXR:RXRa (NR concentration 270 nM, RXRa partner concentration 90 nM)
Outline: (§1)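 Ligand-free nuclear receptor dimers were bound for 1 h to custom Agilent 4×180K protein-binding microarrays. Detection used antibodies against each partner (one per run). Binding z-scores rest on regression-normalized fluorescence, with random background probes as the reference.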

[2] = test system: LXRa:RXRa (NR concentration 270 nM, RXRa partner concentration 90 nM)
Outline: as §1

[3] = test system: LXRa homodimer (NR concentration 270 nM)
Outline: as §1

[4] = test system: LXRb:RXRa (NR concentration 270 nM, RXRa partner concentration 90 nM)
Outline: as §1

[5] = test system: LXRb homodimer (NR concentration 270 nM)
Outline: as §1

[6] = test system: PPARa:RXRa (NR concentration 270 nM, RXRa partner concentration 90 nM)
Outline: as §1

[7] = test system: PPARg:RXRa (NR concentration 180 nM, RXRa partner concentration 90 nM)
Outline: as §1

[8] = test system: PPARg:RXRa 270nM:90nM, anti-RXR (NR concentration 270 nM, RXRa partner concentration 90 nM)
Outline: as §1

[9] = test system: PPARg:RXRa 30nM:10nM, anti-RXR (NR concentration 30 nM, RXRa partner concentration 10 nM)
Outline: as §1

[10] = test system: PPARg:RXRa 90nM:30nM, anti-RXR (NR concentration 90 nM, RXRa partner concentration 30 nM)
Outline: as §1

[11] = test system: PPARg:RXRa DBDmut IVT, anti-RXR (DBD mutation: RXRa K156A/R161A, NR concentration 270 nM, RXRa partner concentration 90 nM)
Outline: as §1

[12] = test system: PPARg:RXRa IVT, anti-PPARg (NR concentration 270 nM, RXRa partner concentration 90 nM)
Outline: as §1

[13] = test system: PPARg DBDmut:RXRa IVT, anti-PPARg (DBD mutation: PPARg1 K132A/R137A, NR concentration 270 nM, RXRa partner concentration 90 nM)
Outline: as §1

[14] = test system: PPARg DBDmut IVT, anti-PPARg (DBD mutation: PPARg1 K132A/R137A, NR concentration 270 nM)
Outline: as §1

[15] = test system: PPARg homodimer (NR concentration 180 nM)
Outline: as §1

[16] = test system: PXR:RXRa (NR concentration 270 nM, RXRa partner concentration 90 nM)
Outline: as §1

[17] = test system: PXR homodimer (NR concentration 270 nM)
Outline: as §1

[18] = test system: RARa:RXR (NR concentration 270 nM, RXRa partner concentration 90 nM)
Outline: as §1

[19] = test system: RARa homodimer (NR concentration 270 nM)
Outline: as §1

[20] = test system: RARb:RXRa (NR concentration 270 nM, RXRa partner concentration 90 nM)
Outline: as §1

Sequence	PBM binding z-score [1]	PBM binding z-score [2]	PBM binding z-score [3]	PBM binding z-score [4]	PBM binding z-score [5]	PBM binding z-score [6]	PBM binding z-score [7]	PBM binding z-score [8]	PBM binding z-score [9]	PBM binding z-score [10]	PBM binding z-score [11]	PBM binding z-score [12]	PBM binding z-score [13]	PBM binding z-score [14]	PBM binding z-score [15]	PBM binding z-score [16]	PBM binding z-score [17]	PBM binding z-score [18]	PBM binding z-score [19]	PBM binding z-score [20]
AGAATGAGGTTCAGATCAGGGAAACAGAATACAT	0.604	0.299	-0.377	0.614	-0.379	1.14	0.585	-0.121	0.313	0.345	-0.151	0.433	1.08	0.118	0.165	0.507	0.222	1.41	0.488	0.706
GCATATAGGTAATACAAGGTGCAAGTCCGATTGT	-0.133	-0.156	-0.264	-0.333	-0.455	0.617	0.975	0.986	0.152	0.648	3.88	2.81	0.731	0.109	0.579	-0.0713	0.191	0.538	0.49	-0.282
TCATATAGGTAAATGCTAGGCGAAAGTCCGATCT	0.564	0.758	0.304	0.58	-0.0313	0.932	0.63	2.22	3.7	2.88	3.99	1.93	1.19	0.583	0.561	0.4	0.459	0.458	0.728	0.249
TCTGCTAGGTCAACGATGGTCAGATAATCTGCTA	3.65	2.85	0.0239	1.94	0.0958	3.3	2.82	3.22	2.1	2.55	4.35	4.34	-0.0109	0.256	1.82	2.15	-0.779	2.44	-0.13	4.26
AGTCAAAGTTCACTAGGTAACGTCAGATTCAGCT	4.66	4.88	2.92	2.84	0.994	4.68	6.81	6.74	4.13	5.98	2.77	4.95	1.36	0.959	2.35	3.97	3.07	3.22	1.07	4.88
CCTAGCTGGTCAAGGTCACACACGCTATAGGTAC	4.92	3.91	1.74	3.43	0.392	4.23	2.76	3.05	0.699	1.94	1.88	2.8	0.834	0.076	3.15	4.03	1.43	4.64	2.61	3.99
CGAACTTGGTCATTGACAGGACAGTGAATAGTAA	0.086	-0.0975	-0.179	0.228	-0.101	0.267	0.262	0.00224	-0.244	-0.0611	0.617	0.897	0.111	0.232	0.209	0.0575	0.147	0.48	0.507	0.912
AGAATGAGGTTAGACGTAGATCAGGGAAGAAAGT	0.755	0.774	0.0351	0.67	-0.107	2.02	0.989	1.22	0.406	0.527	3.27	1.52	0.96	1.16	0.901	0.631	0.578	1.17	0.74	1.21
TATACAGGGTCCAAGGCCAGAGTACGAATGTCGA	0.36	0.228	0.0779	0.18	1.02	0.314	0.93	0.625	0.686	0.795	-0.0833	0.889	1	0.775	0.44	0.336	0.699	0.0317	0.427	1.2
ATCGAAAGGTGGAGGTGAGTATAGAGAAAGGGAA	0.433	0.583	-0.00361	0.504	0.617	0.622	0.263	0.302	0.265	0.243	-0.413	0.772	-0.138	-0.168	0.613	0.147	0.659	0.0317	1.06	1.28
GCTAGTTGGTCAGTCAAAGGTCACACACCGGTCG	3.52	4.41	4.17	3.94	0.493	4.62	5.33	5.92	4.22	5.9	1.51	3.42	-0.105	0.277	3.62	5.2	1.01	6.33	1.11	4.36
CGTCCAAGGTCAGAGAGGTGAGTGAATGCCGAGT	4.98	3.29	0.18	2.43	0.0466	4.06	2.73	2.95	0.53	1.78	2.79	3.19	-0.199	-0.145	3.3	3.15	1.96	3.43	0.424	4.78
GCTACTTGGTCAGTAAAAGGTCACACACCGGTCG	3.65	4.51	4.98	4.37	1.61	4.59	3.39	4.65	2.3	4.1	1.59	3.24	0.501	1.24	5.33	5.09	1.32	6.09	2.99	4.23
CCGACTGGGGCAAGGTTTCCATAACGCACAGCCA	-0.141	-0.322	-0.44	-0.321	-0.889	0.606	2.28	2.75	0.608	1.97	2.98	3.2	-0.0108	-1.24	0.216	-0.725	-0.351	-0.351	-0.575	0.592
CGTCCAAGGTCAGAAGGTCAGTGAAAGCGACGTG	5.88	4.43	0.719	3.22	-0.0292	5	3.62	4.51	0.861	3.11	2.28	3.06	0.15	-0.646	3.82	4.48	0.822	5.89	1.32	5.45
